A number with no mark means an inactive call. For some of these results: Results with a measured potency or affinity are listed apart. Active and inactive are the calls of the source. Unless noted, how the calls were made is not given here.

Test [1] can be described thus: antimalarial activity against Dd2 strain (AID 2302;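 active means growth inhibition above 50% at the single 2 µM test dose, taken to imply half-maximal potency below 2 µM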;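 further: 0% = DMSO untreated growth and 100% = chloroquine plus artemisinin killed control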). The conditions noted are these: P. falciparum Dd2 in RBCs, LDH growth readout, 72 h; at 2 µM; stronger effect = higher value.
Test [2] in a line: human hepatoma cell viability loss – ATP luminescence, cytotoxicity control for P. falciparum antimalarial project, primary screen (AID 2303;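 active means inhibition above 50%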;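 further: 0% = DMSO wells and 100% = digitonin-killed cells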). The settings on record: HepG2 viability, 24-48 h, at 10 µM, stronger effect = higher value.
Test [3] has as its target L-lactate dehydrogenase (Plasmodium falciparum (isolate CDC / Honduras)) (UniProt Q27743). The test is described as follows: PfLDH activity inhibition – cell lysate, 3D7 strain, counter-screen for P. falciparum growth inhibition project (AID 2304).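 Further: 0% = vehicle and 100% = reference inhibitor.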 The settings on record: P. falciparum 3D7 crude extract, LDH APAD/NBT absorbance; at 2 µM; stronger effect = higher value. For orientation: The purpose of a counterscreen is to sort out artefacts and off-target activity.

The nature of test [4]: inhibition of 3D7 malaria parasite growth – strain 3D7 (AID 2306).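 Further: 0% = DMSO wells and 100% = chloroquine plus artemisinin control wells.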 The settings on record: P. falciparum 3D7 erythrocytic growth, LDH absorbance, 72 h; at 2 µM; stronger effect = higher value.
In test [5] the target is Calcium-dependent protein kinase 1 (Plasmodium falciparum (isolate 3D7)) (UniProt P62344). The experiment in a line: PfCDPK1 kinase inhibitors, biochemical, TCAMS library (AID 1159585; cut-off not given, nearly all actives have IC50 up to about 0.98 µM;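 further: inhibitors leave more ATP so luminescence rises with inhibition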). The conditions noted are these: recombinant PfCDPK1, Kinase-Glo ATP depletion luminescence. On the technique in general: Kinase-Glo reads ATP consumption through a luciferase reaction.
Test [6] addresses Plasmodium falciparum protein kinase 6 (PK6, PF3D7_1337100) (UniProt Q8IDW1). The experiment in a line: PfPK6 kinase inhibitors, biochemical, TCAMS library (AID 1159586). The conditions noted are these: recombinant PfPK6, Kinase-Glo ATP depletion luminescence.
The target of test [7] is Protein kinase 7 (PK7), Plasmodium falciparum 3D7 (PF3D7_0213400) (UniProt Q7YTF7). The test is described as follows: inhibition of Plasmodium PK7 catalytic activity – biochemical, TCAMS antimalarial set, Kinase-Glo luminescence (AID 1159587). The conditions noted are these: recombinant PfPK7, Kinase-Glo ATP depletion luminescence.
Test [8] concerns the target Calcium-dependent protein kinase 4 (Plasmodium falciparum (isolate 3D7)) (UniProt Q8IBS5). The experiment in a line: PfCDPK4 kinase inhibitors, biochemical, TCAMS library (AID 1159588; cut-off not given, nearly all actives have IC50 up to about 0.91 µM). The settings on record: recombinant PfCDPK4, Kinase-Glo ATP depletion luminescence.

L-lactate dehydrogenase (Plasmodium falciparum (isolate CDC / Honduras)), sequence (Q27743 whole entry, looked up): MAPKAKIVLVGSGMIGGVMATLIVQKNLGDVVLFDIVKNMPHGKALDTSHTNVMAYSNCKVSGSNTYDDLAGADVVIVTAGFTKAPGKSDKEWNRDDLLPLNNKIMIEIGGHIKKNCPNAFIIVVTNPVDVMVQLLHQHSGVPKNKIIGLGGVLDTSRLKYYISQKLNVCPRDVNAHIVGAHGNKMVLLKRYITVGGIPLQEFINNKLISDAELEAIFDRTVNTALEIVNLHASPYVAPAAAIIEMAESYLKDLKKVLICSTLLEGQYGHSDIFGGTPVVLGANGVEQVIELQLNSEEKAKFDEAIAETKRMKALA
Plasmodium falciparum protein kinase 6 (PK6, PF3D7_1337100), sequence (Q8IDW1 1-305): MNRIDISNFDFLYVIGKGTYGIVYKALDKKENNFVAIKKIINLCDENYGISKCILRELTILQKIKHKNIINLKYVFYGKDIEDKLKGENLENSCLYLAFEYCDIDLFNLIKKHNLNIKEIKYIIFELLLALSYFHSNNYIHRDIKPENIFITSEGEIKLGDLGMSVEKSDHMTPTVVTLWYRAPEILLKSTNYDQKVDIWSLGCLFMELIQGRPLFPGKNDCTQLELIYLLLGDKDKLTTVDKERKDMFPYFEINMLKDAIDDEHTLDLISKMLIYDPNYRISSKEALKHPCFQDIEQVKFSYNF
Calcium-dependent protein kinase 4 (Plasmodium falciparum (isolate 3D7)), sequence (Q8IBS5 whole entry, looked up): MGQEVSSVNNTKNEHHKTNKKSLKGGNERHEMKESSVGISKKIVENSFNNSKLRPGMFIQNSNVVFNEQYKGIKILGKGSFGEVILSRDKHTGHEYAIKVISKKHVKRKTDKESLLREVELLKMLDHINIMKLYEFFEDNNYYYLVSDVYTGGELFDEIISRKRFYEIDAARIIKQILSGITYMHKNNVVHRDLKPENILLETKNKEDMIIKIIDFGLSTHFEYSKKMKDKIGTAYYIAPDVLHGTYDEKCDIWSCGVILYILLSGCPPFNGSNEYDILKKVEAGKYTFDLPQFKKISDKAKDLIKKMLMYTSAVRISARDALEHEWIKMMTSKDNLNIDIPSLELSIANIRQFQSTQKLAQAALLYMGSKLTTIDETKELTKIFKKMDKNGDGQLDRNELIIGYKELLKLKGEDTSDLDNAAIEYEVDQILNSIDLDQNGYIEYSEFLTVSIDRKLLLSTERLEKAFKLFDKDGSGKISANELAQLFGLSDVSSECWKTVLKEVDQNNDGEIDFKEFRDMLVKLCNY
Protein kinase 7 (PK7), Plasmodium falciparum 3D7 (PF3D7_0213400), sequence (Q7YTF7 1-343): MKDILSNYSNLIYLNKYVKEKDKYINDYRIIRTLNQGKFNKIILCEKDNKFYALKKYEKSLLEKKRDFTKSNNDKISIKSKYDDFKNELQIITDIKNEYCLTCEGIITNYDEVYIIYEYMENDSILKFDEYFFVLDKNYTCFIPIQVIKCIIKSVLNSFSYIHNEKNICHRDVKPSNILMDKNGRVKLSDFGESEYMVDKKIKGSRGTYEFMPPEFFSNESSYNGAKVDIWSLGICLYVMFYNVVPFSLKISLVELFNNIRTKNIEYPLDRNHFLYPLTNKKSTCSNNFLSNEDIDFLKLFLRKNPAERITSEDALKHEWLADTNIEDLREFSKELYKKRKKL
Calcium-dependent protein kinase 1 (Plasmodium falciparum (isolate 3D7)), sequence (P62344 whole entry, looked up): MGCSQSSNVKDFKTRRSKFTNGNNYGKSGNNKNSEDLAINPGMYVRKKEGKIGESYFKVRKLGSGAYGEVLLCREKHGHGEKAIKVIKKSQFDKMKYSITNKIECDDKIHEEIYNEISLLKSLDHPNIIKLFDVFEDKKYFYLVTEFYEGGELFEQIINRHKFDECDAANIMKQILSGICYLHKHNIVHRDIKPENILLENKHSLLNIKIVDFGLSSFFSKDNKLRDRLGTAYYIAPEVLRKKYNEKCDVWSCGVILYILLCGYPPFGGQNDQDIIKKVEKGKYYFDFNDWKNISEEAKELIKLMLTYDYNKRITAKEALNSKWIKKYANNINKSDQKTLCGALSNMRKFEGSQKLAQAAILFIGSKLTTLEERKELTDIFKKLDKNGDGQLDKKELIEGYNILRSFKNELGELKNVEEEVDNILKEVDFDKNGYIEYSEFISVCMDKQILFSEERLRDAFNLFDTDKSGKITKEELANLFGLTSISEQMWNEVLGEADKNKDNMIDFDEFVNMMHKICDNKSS

The term inhibition denotes the relative decrease from the control value, in per cent. On to `Cc1ccc(-c2csc(C)n2)c(C)c1`, for which the growth inhibition in test [1] was -3%; in test [4] it was 98% (active). For the same compound, the inhibition in test [2] was 12%; in test [3] it was 3%. Besides, the result in test [5], in test [6], in test [7] and in test [8] was inactive.

As for `CCN(CC)CCOc1ccc(C(O)(C#CC(O)(c2ccc(C)cc2)c2ccc(OCCN(CC)CC)cc2)c2ccc(C)cc2)cc1` (stereo not given), the values for the growth inhibition in test [1] and in test [4] were 98% (active) and 97% (active), respectively. Further, the figures for the inhibition in test [2] and in test [3] were 94% (active) and 6%, respectively. The result in test [5], in test [6], in test [7] and in test [8] was inactive.

For `COc1ccc(OCCCCON2C(N)=NC(N)=NC2(C)C)cc1`, the growth inhibition was 95% (active) in test [1] and 92% (active) in test [4]. The values for the inhibition in test [2] and in test [3] were 54% (active) and 4%, respectively. The outcome in test [5], in test [6], in test [7] and in test [8] was inactive.

`Cc1cc(NC2CCCC2)nc(Nc2ccccc2)n1`: the figures for the growth inhibition in test [1] and in test [4] were 75% (active) and 100% (active), respectively. Also, the inhibition in test [2] was 26%; in test [3], 0%. The outcome in test [5], in test [6], in test [7] and in test [8] was inactive.

Consider `COc1ccc2nccc(N3CCC(NCCNCc4cc5c(cn4)OCCO5)C3)c2n1` (stereo not given), for which the growth inhibition in test [1] is 3%; in test [4] it was 99% (active). In addition, the figures for the inhibition in test [2] and in test [3] were 8% and -3%, respectively. The result in test [5], in test [6], in test [7] and in test [8] was inactive.

For `Cc1cc(N(C)C)nc(Nc2ccc(NC(=O)c3ccc(F)cc3)cc2)n1`, the growth inhibition in test [1] was 21%; in test [4], 100% (active). The results for the inhibition in test [2] and in test [3] were 8% and -3%, respectively. The outcome in test [5], in test [6], in test [7] and in test [8] was inactive.

`O=C(/C=C/c1ccc(Cl)c(Cl)c1)NCCCCCCN1CCCN(C(=O)Nc2ccc(F)c(F)c2)CC1`: the growth inhibition in test [1] is 2%; in test [4], 89% (active). For the same compound, the inhibition in test [2] was 72% (active); in test [3] it was 4%. Also, the outcome in test [5], in test [6], in test [7] and in test [8] was inactive.

As to `Cc1cc(NN=Cc2cccc(Cl)c2)c2cc(F)ccc2n1`, the growth inhibition in test [1] was 100% (active); in test [4], 101% (active). Also, the values for the inhibition in test [2] and in test [3] were 1% and -5%, respectively. Besides, the outcome in test [5], in test [6], in test [7] and in test [8] was inactive.

In the case of `CS(=O)(=O)Cc1ccc(Nc2nccc(NC3CCN(c4nccc(C(F)(F)F)n4)CC3)n2)cc1`, the growth inhibition was 23% in test [1] and 88% (active) in test [4]. For the same compound, the inhibition in test [2] was 34%; in test [3], -3%. For the same compound, the outcome in test [5], in test [6], in test [7] and in test [8] was inactive.

For `CCN1CCN(CCCNc2c3ccc(Cl)cc3nc3ccc(O)cc23)CC1`, the growth inhibition in test [1] is 1%; in test [4], 103% (active). The results for the inhibition in test [2] and in test [3] were 32% and -3%, respectively. Further, the outcome in test [5], in test [6], in test [7] and in test [8] was inactive.

With `Cc1nnc(Sc2ncnc3scc(-c4ccc(F)cc4)c23)s1`, the values for the growth inhibition in test [1] and in test [4] were 50% (active) and 99% (active), respectively. Moreover, the results for the inhibition in test [2] and in test [3] were 13% and 4%, respectively. Moreover, the result in test [5], in test [6], in test [7] and in test [8] was inactive.

For `Cc1cccc(C(=O)Nc2ccc(N3CCCN(Cc4cccc(O)c4)CC3)cc2)c1`, the figures for the growth inhibition in test [1] and in test [4] were 44% and 92% (active), respectively. Besides, the inhibition in test [2] is 2%; in test [3], -3%. For the same compound, the result in test [5], in test [6], in test [7] and in test [8] was inactive.

Regarding `O=C(Nc1ccc(Cl)cc1)Nc1cccc(-c2cccc(-c3nc4ccc(F)cc4[nH]3)c2)c1`, the growth inhibition in test [1] was 84% (active); in test [4] it was 100% (active). For the same compound, the inhibition was 79% (active) in test [2] and -2% in test [3]. Besides, the result in test [5], in test [6], in test [7] and in test [8] was inactive.

`Cc1cccc2[nH]c(-c3ccc(-c4ccc(CN5CCOCC5)cc4)cc3)nc12`: the growth inhibition in test [1] was 86% (active); in test [4], 92% (active). Also, the inhibition in test [2] is 29%; in test [3] it was 0%. Further, the outcome in test [5], in test [6], in test [7] and in test [8] was inactive.

In the case of `CC(C)Nc1cc(C(=O)N[C@@H](Cc2ccccc2)[C@H](O)CNCc2cccc(C(F)(F)F)c2)c(F)c(N2CCCCS2(=O)=O)c1`, the growth inhibition in test [1] is 78% (active); in test [4], 93% (active). Besides, the inhibition in test [2] is -5%; in test [3], -2%. The outcome in test [5], in test [6], in test [7] and in test [8] was inactive.

Consider `C(=Cc1nc2ccccc2s1)c1ccc2c(c1)OCCO2`, for which the growth inhibition in test [1] is 96% (active); in test [4], 98% (active). The inhibition is 13% in test [2] and 1% in test [3]. Besides, the outcome in test [5], in test [6], in test [7] and in test [8] was inactive.

As for `O=S(=O)(Nc1cc2c(cc1O)CCN(C1CCC1)CC2)c1ccc(Oc2ccc(F)cc2)cc1`, the growth inhibition in test [1] was 52% (active); in test [4] it was 99% (active). Besides, the inhibition in test [2] is 20%; in test [3], 0%. Further, the result in test [5], in test [6], in test [7] and in test [8] was inactive.

For `O=C(C=Cc1ccc(Cl)c(Cl)c1)NCCCCCN1CCCC(CCCNS(=O)(=O)c2cccc(C(F)(F)F)c2)C1` (stereo not given), the results for the growth inhibition in test [1] and in test [4] were 33% and 94% (active), respectively. For the same compound, the inhibition in test [2] was 81% (active); in test [3] it was -3%. The outcome in test [5], in test [6], in test [7] and in test [8] was inactive.

`Cc1nccc2c(NC(=O)N[C@@H]3CCN(c4ncc(C(F)(F)F)cc4Br)C3)cccc12`: the growth inhibition is 27% in test [1] and 96% (active) in test [4]. Also, the inhibition in test [2] was 21%; in test [3], -4%. Also, the outcome in test [5], in test [6], in test [7] and in test [8] was inactive.

For `Nc1c(Cl)cc(C(O)CNCCCCCOCCc2ccccc2)cc1C(F)(F)F` (stereo not given), the growth inhibition was 96% (active) in test [1] and 99% (active) in test [4]. Further, the inhibition in test [2] is 3%; in test [3] it was 5%. The result in test [5], in test [6], in test [7] and in test [8] was inactive.

The values are drawn from PubChem BioAssay.
